# Measured values: PubChem BioAssay (NCATS)
# Results filed as inconclusive are left out. Active and inactive are the calls of the source. The call rests on the fitted dose curve; in most records, active means well fitted curve in the direction sought with a large enough effect; inconclusive means small, poorly fitted or top-dose-only effect, or another doubt; inactive means no such curve, though single readings can be large; an effect the other way counts as inactive or inconclusive.
# Molecular target: Aldehyde dehydrogenase, mitochondrial (Homo sapiens) (UniProt P05091)
# Experiment: qHTS for Inhibitors of the Aldehyde Dehydrogenase Family (ALDH2) Primary screen (AID 2061308);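 further: plate controls were vehicle for no effect and reference inhibitor for full effect; nearly all actives have a fitted effect of over 55% in size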
# Settings: ALDH2 enzyme inhibition qHTS, 1536-well; series mostly up to 56 µM; activity change, negative = inhibition: at the top concentration
row,Structure (SMILES),"activity change, negative = inhibition"
1,Fc1cc(Cl)cc(-c2ccc(CNc3nc(-c4ccccc4C(F)(F)F)nc4ccccc34)cc2)c1,-20% (inactive)
2,COC(=O)[C@H](O)[C@H]1C(C)(C)[C@H](OC(C)=O)[C@@]2(O)C(=O)[C@]1(C)C1CC[C@]3(C)C(CC(=O)O[C@H]3c3ccoc3)[C@]13O[C@@H]32 (stereo not given in full),-0.858% [at 28 µM] (inactive)
3,O=C1CCCC2=C1C(c1cnccc1C(F)(F)F)N=C(Nc1nc3ccccc3o1)N2 (stereo not given),4.8% (inactive)
4,COc1ccc(CN(Cc2ccccc2)S(=O)(=O)c2ccccc2)cc1COc1ccc(NC(C)=O)cc1,-2.43% (inactive)
5,Cc1cn(-c2cc(F)cc(NC(=O)c3ccc(C)c(Nc4nccc(-c5cccnc5)n4)c3)c2)cn1,0.574% (inactive)
6,COCCNc1nc(C)nc2c1nc(-c1ccccc1)n2CCN1CCCCC1,9.51% (inactive)
7,O=S(=O)(c1ccc2c(c1)OCCO2)N1CCN(S(=O)(=O)c2cccc(Cl)c2F)CC1,14.3% (inactive)
8,CCOc1ccc(CCNC(=O)C2=C(C)OCCO2)cc1OCC,-1.79% (inactive)
9,C[C@@H](N)C(=O)Nc1cccc(-c2nn3c(=O)cc(N4CCNCC4)nc3s2)c1,-0.371% (inactive)
10,O=C(Nc1nnc(-c2ccco2)o1)c1ccncc1,16% (inactive)
11,COc1cccc(N2C(=O)c3ccccc3C2=O)c1,6.52% (inactive)
12,O=C(Nc1ccc([S+](=O)([O-])Nc2nccs2)cc1)C1CCNCC1,-1.49% (inactive)
13,Cc1cccc(-n2cnc3cc(C(=O)N4CCC(N5CCOCC5)CC4)ccc32)c1,-2.82% (inactive)
14,Cc1ccc(-c2ccc(=O)n(CC(=O)NCCCc3ccccn3)n2)cc1,12.1% (inactive)
15,CC(C)(C)OC(=O)Cc1nnc(-c2nc3ccccc3[nH]2)s1,19.6% (inactive)
16,O=C1CCCC2=C1C(c1ccccc1Br)N=C(Nc1nc3ccccc3o1)N2 (stereo not given),2.98% (inactive)
17,CN1[C@@H]2CC[C@H]1CC(OC(=O)C(CO)c1ccccc1)C2 (stereo not given in full),1.54% (inactive)
18,Cc1ccc(-c2cc(C(=O)Nc3ccc(C(=O)O)cc3)c3ccccc3n2)cc1C,8.84% (inactive)
19,Cc1nc(NCc2ccccc2)c2nc(-c3ccccc3)n(CCN3CCCC3)c2n1,13.4% (inactive)
20,CC(C)c1ccc(NC(=O)c2cccs2)c(-c2nc3ccccc3[nH]c2=O)c1,-1.94% (inactive)

row,Structure (SMILES),"activity change, negative = inhibition"
1,O=S(=O)(c1ccsc1)N1CCN(c2nc(-c3cccs3)nc3ccccc23)CC1,3.41% (inactive)
2,OC[C@H]1O[C@@H](Oc2cccc3ccccc23)[C@H](O)[C@@H](O)[C@H]1O,0.46% (inactive)
3,CO[C@H]1/C=C/[C@@](C)(O)/C=C/C(=O)O[C@H](C)[C@@H](C)CC/C=C/1C,-21% (inactive)
4,COCC(=O)NCCc1nc2ccccc2n1CCOc1ccc(C)cc1,-3.91% (inactive)
5,NC(=O)C1CCN(c2nc(-c3cccc(Br)c3)cs2)CC1,-1.55% (inactive)
6,Nc1ccc(S(=O)(=O)Nc2cccc3cccnc23)cc1,6.18% (inactive)
7,O=C(NCc1ccc(F)cc1)n1cc(P(=S)(c2ccccc2)c2ccccc2)c2ccccc21,0.678% (inactive)
8,Cc1cc(C)n2ncc(C(=O)Nc3ccc4c(c3)OCCO4)c2n1,-1.4% (inactive)
9,NC(=O)C1CCN(c2nnc(-c3ccc(Br)cc3)s2)CC1,-16% (inactive)
10,N#CN1CCC(NS(=O)(=O)c2cccc(F)c2)C1 (stereo not given),5.37% (inactive)
11,N#Cc1ccc(N[S+](=O)([O-])c2ccc(Nc3nc(-c4ccccc4)cs3)cc2)cc1,5.04% (inactive)
12,Cc1ccc(-c2cc(C(=O)Nc3ccc(C#N)cc3)c3ccccc3n2)cc1C,3.23% (inactive)
13,O=C(Nc1ccc(F)nc1)Nc1nnc(-c2ccncc2)s1,8.52% (inactive)
14,COc1ccc(-c2nnc3n2N=C(c2cc(OC)ccc2OC)CS3)c(OC)c1,16.1% (inactive)
15,CCOc1ccc(C(=O)Nc2ccc(-c3nc4ccccc4s3)cc2)cc1[N+](=O)[O-],-3.97% (inactive)
16,CNc1nc(C#N)c(-c2cccc3ccccc23)o1,4.12% (inactive)
17,Cc1ccc(C2N=C(Nc3nc4ccccc4o3)NC3=C2C(=O)CCC3)cc1 (stereo not given),-16.1% (inactive)
18,COc1ccc(-n2cnc3c(c2=N)C(c2cccc(OC)c2)c2c(ccc4ccccc24)O3)cc1 (stereo not given),14.8% (inactive)
19,O=C(CN1C(=O)N/C(=C\c2cccn2-c2cccc(C(=O)O)c2)C1=O)Nc1ccccc1F,-9.68% (inactive)
20,c1nc(NCCCN2CCOCC2)c2cc(-c3ccc4c(c3)OCO4)ccc2n1,11.4% (inactive)

# Molecular target: Retinaldehyde dehydrogenase 3 (Homo sapiens) (UniProt P47895)
# Experiment: qHTS for Inhibitors of the Aldehyde Dehydrogenase Family (ALDH1A3) Primary screen (AID 2061315);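 further: plate controls were DMSO vehicle for no effect and reference inhibitor for full effect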
# Settings: ALDH inhibition qHTS; series mostly up to 56 µM; activity change, negative = inhibition: at the top concentration
row,Structure (SMILES),"activity change, negative = inhibition"
1,Fc1cc(Cl)cc(-c2ccc(CNc3nc(-c4ccccc4C(F)(F)F)nc4ccccc34)cc2)c1,-13% (inactive)
2,COC(=O)[C@H](O)[C@H]1C(C)(C)[C@H](OC(C)=O)[C@@]2(O)C(=O)[C@]1(C)C1CC[C@]3(C)C(CC(=O)O[C@H]3c3ccoc3)[C@]13O[C@@H]32 (stereo not given in full),-14.6% [at 28 µM] (inactive)
3,O=C1CCCC2=C1C(c1cnccc1C(F)(F)F)N=C(Nc1nc3ccccc3o1)N2 (stereo not given),5.7% (inactive)
4,COc1ccc(CN(Cc2ccccc2)S(=O)(=O)c2ccccc2)cc1COc1ccc(NC(C)=O)cc1,3.55% (inactive)
5,Cc1cn(-c2cc(F)cc(NC(=O)c3ccc(C)c(Nc4nccc(-c5cccnc5)n4)c3)c2)cn1,-2.44% (inactive)
6,COCCNc1nc(C)nc2c1nc(-c1ccccc1)n2CCN1CCCCC1,-4.16% (inactive)
7,O=S(=O)(c1ccc2c(c1)OCCO2)N1CCN(S(=O)(=O)c2cccc(Cl)c2F)CC1,13.5% (inactive)
8,CCOc1ccc(CCNC(=O)C2=C(C)OCCO2)cc1OCC,3.48% (inactive)
9,C[C@@H](N)C(=O)Nc1cccc(-c2nn3c(=O)cc(N4CCNCC4)nc3s2)c1,-6.81% (inactive)
10,O=C(Nc1nnc(-c2ccco2)o1)c1ccncc1,9.46% (inactive)
11,COc1cccc(N2C(=O)c3ccccc3C2=O)c1,6.81% (inactive)
12,O=C(Nc1ccc([S+](=O)([O-])Nc2nccs2)cc1)C1CCNCC1,-4.37% (inactive)
13,Cc1cccc(-n2cnc3cc(C(=O)N4CCC(N5CCOCC5)CC4)ccc32)c1,7.88% (inactive)
14,Cc1ccc(-c2ccc(=O)n(CC(=O)NCCCc3ccccn3)n2)cc1,16.3% (inactive)
15,CC(C)(C)OC(=O)Cc1nnc(-c2nc3ccccc3[nH]2)s1,5.94% (inactive)
16,O=C1CCCC2=C1C(c1ccccc1Br)N=C(Nc1nc3ccccc3o1)N2 (stereo not given),8.39% (inactive)
17,CN1[C@@H]2CC[C@H]1CC(OC(=O)C(CO)c1ccccc1)C2 (stereo not given in full),3.97% (inactive)
18,Cc1ccc(-c2cc(C(=O)Nc3ccc(C(=O)O)cc3)c3ccccc3n2)cc1C,-2.57% (inactive)
19,Cc1nc(NCc2ccccc2)c2nc(-c3ccccc3)n(CCN3CCCC3)c2n1,15.4% (inactive)
20,CC(C)c1ccc(NC(=O)c2cccs2)c(-c2nc3ccccc3[nH]c2=O)c1,-3.88% (inactive)

row,Structure (SMILES),"activity change, negative = inhibition"
1,O=S(=O)(c1ccsc1)N1CCN(c2nc(-c3cccs3)nc3ccccc23)CC1,-5.04% (inactive)
2,OC[C@H]1O[C@@H](Oc2cccc3ccccc23)[C@H](O)[C@@H](O)[C@H]1O,1.2% (inactive)
3,CO[C@H]1/C=C/[C@@](C)(O)/C=C/C(=O)O[C@H](C)[C@@H](C)CC/C=C/1C,3.95% (inactive)
4,COCC(=O)NCCc1nc2ccccc2n1CCOc1ccc(C)cc1,-4.28% (inactive)
5,NC(=O)C1CCN(c2nc(-c3cccc(Br)c3)cs2)CC1,6.17% (inactive)
6,Nc1ccc(S(=O)(=O)Nc2cccc3cccnc23)cc1,14.5% (inactive)
7,O=C(NCc1ccc(F)cc1)n1cc(P(=S)(c2ccccc2)c2ccccc2)c2ccccc21,4.81% (inactive)
8,Cc1cc(C)n2ncc(C(=O)Nc3ccc4c(c3)OCCO4)c2n1,13.4% (inactive)
9,NC(=O)C1CCN(c2nnc(-c3ccc(Br)cc3)s2)CC1,-5.76% (inactive)
10,N#CN1CCC(NS(=O)(=O)c2cccc(F)c2)C1 (stereo not given),2.42% (inactive)
11,N#Cc1ccc(N[S+](=O)([O-])c2ccc(Nc3nc(-c4ccccc4)cs3)cc2)cc1,3.02% (inactive)
12,Cc1ccc(-c2cc(C(=O)Nc3ccc(C#N)cc3)c3ccccc3n2)cc1C,-13.7% (inactive)
13,O=C(Nc1ccc(F)nc1)Nc1nnc(-c2ccncc2)s1,5.45% (inactive)
14,COc1ccc(-c2nnc3n2N=C(c2cc(OC)ccc2OC)CS3)c(OC)c1,3.62% (inactive)
15,CCOc1ccc(C(=O)Nc2ccc(-c3nc4ccccc4s3)cc2)cc1[N+](=O)[O-],1.1% (inactive)
16,CNc1nc(C#N)c(-c2cccc3ccccc23)o1,-4.25% (inactive)
17,Cc1ccc(C2N=C(Nc3nc4ccccc4o3)NC3=C2C(=O)CCC3)cc1 (stereo not given),20.4% (inactive)
18,COc1ccc(-n2cnc3c(c2=N)C(c2cccc(OC)c2)c2c(ccc4ccccc24)O3)cc1 (stereo not given),10.5% (inactive)
19,O=C(CN1C(=O)N/C(=C\c2cccn2-c2cccc(C(=O)O)c2)C1=O)Nc1ccccc1F,3.89% (inactive)
20,c1nc(NCCCN2CCOCC2)c2cc(-c3ccc4c(c3)OCO4)ccc2n1,-8.22% (inactive)
